High-throughput results deposited in PubChem BioAssay by National Center for Advancing Translational Sciences (NCATS).
IL1B secr inh: inflammasome signaling inhibition, IL-1 beta readout | AID 743279 | activity change, % at 57.5 µM | THP-1 LPS/ATP IL-1B secretion, AlphaLISA, 16 h; active compounds read low | actives 4.7% (n = 360,000); in the data active = activity change below about -50%; inconclusive = mostly about -30% to -49%
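THP-1 cells pretreated 1 hr with compounds (up to 57.5 uM final), then stimulated with LPS (250 ng/mL final) plus ATP (1.25 mM final); secreted IL-1B measured by AlphaLISA after 16 hr, decreased signal indicating inhibition.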
DT40 TDP1 no CPT: qHTS for Inhibitors of human tyrosyl-DNA phosphodiesterase 1 (TDP1): qHTS in cells in absence of CPT | actives 15% (n = 420,000) | AID 686978, 2013 | Potency, µM (highest dose often 46.2 µM), inactives show at the top dose activity change, negative = growth inhibition, most hits filed as inhibitors | DT40 Tdp1-/- hTDP1 cells, no CPT, ATP luminescence, 48 h; note: potency is the fitted concentration of half-maximal effect; nearly all actives have a fitted effect of over 55% in size
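Growth of hTDP1-complemented DT40 Tdp1-knockout cells is measured by ATP luminescence after at least 48 hr compound exposure at 37 °C, with DMSO substituting for the 20 nM CPT used in the parallel screen.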
VP16 counter: inhibits Gal4-VP16 luciferase reporter, ROR gamma counter-screen; Drosophila S2 Gal4-VP16 UAS-luciferase, luminescence, 20 h; Potency, µM (top dose mostly 53.6 µM), for the others: at the top dose activity, negative = inhibition, actives largely listed as inhibitors; actives 3.5% (n = 310,000); AID 2546;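 note: Gal4-VP16 expression switched on by copper sulfate through the metallothionein promoter; potency is the fitted concentration of half-maximal effect; nearly all actives have a fitted effect of over 50% in size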
RORgamma inh: inhibitors of mouse ROR gamma transcriptional activity; P51450; Drosophila S2 Gal4-RORgamma UAS-luciferase reporter, 20 h; Potency, µM (titrated, usually from 53.6 µM), for the others: top-dose activity change, negative = inhibition, hits mostly inhibitors; actives 5.4% (n = 310,000); AID 2551; note: potency is the fitted concentration of half-maximal effect; nearly all actives have a fitted effect of over 60% in size
Target sequence (P51450 whole entry, looked up, the tested form may be a part): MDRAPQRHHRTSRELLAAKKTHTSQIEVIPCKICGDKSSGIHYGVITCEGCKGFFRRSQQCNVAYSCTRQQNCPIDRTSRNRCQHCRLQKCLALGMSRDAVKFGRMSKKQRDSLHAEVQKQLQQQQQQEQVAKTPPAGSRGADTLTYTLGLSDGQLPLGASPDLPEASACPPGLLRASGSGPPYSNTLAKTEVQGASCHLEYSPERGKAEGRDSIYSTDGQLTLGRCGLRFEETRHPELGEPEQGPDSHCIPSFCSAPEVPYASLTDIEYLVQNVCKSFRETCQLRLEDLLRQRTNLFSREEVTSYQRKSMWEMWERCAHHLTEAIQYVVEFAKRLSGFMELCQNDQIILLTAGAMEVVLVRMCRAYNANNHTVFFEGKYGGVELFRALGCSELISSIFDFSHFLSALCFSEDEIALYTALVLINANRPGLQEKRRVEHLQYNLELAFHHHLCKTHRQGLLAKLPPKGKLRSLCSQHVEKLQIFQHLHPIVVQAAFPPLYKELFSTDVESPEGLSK
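A Gal4/UAS one-hybrid system in insect cells: metallothionein-promoter Gal4–ROR gamma fusion plus Photinus luciferase reporter. Copper sulfate 700 uM final, 20 hr ambient incubation, luminescent detection after 10 min with reagent.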
DT40 TDP1 CPT: DT40-hTDP1 cell growth loss with CPT; chicken DT40 Tdp1-/-;hTDP1 cells + 20 nM CPT, ATP luminescence, 48 h; Potency, µM (series often up to 46.2 µM), inactives show at the highest dose activity change, negative = growth inhibition, actives largely listed as inhibitors; actives 12% (n = 420,000); AID 686979; note: potency is the fitted concentration of half-maximal effect; nearly all actives have a fitted effect of over 55% in size
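Chicken DT40 Tdp1-/- cells stably complemented with human TDP1 were seeded at 400 cells/well in medium containing 20 nM camptothecin, exposed to pin-transferred compounds, and grown at 37 °C for at least 48 hr. Viability was read as ATP luminescence.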
LDHA block: blocks human lactate dehydrogenase A | AID 1347041 | actives 0.15% (n = 480,000) | P00338 | purified LDHA, NADH/diaphorase-resazurin fluorescence; active compounds read low | activity change, % (values are at about 110 or 230 µM); in the data active = activity change below about -30%; inconclusive = mostly about -25% to -30%;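 note: plate controls were DMSO wells for no effect and wells without enzyme for full effect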
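Human LDH5 at 2 nM final in Tris HCl pH 7.4 with 0.06 mM NADH and 0.2 mM pyruvate, reacted 5 minutes at room temperature. Remaining NADH coupled via diaphorase/resazurin; resorufin fluorescence read at 0 and 20 minutes, normalized to enzyme-free and DMSO wells.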
* = called active by the depositor; ? = inconclusive; · = no result given; [ ] = remark or other dose. Most compounds without a hit are left out; they make up all but 18% or so of the library. Unless noted, calls come from the whole dose curve; as a rule, active = well fitted curve in the direction sought with a large enough effect; inconclusive = small, poorly fitted or top-dose-only effect, or another doubt; inactive = no such curve, though single readings can be large; an effect the other way counts as inactive or inconclusive. Unless noted, % is set by controls: 0 for no effect and ±100 for the full control effect.

SMILES	IL1B secr inh	DT40 TDP1 no CPT	VP16 counter	RORgamma inh	DT40 TDP1 CPT	LDHA block
CCC(=O)Nc1cccc(-c2ccc(N3CCC(C)CC3)nn2)c1	?	23µM*	4µM*	2.5µM*	?	-2
Cc1ccccc1CNC(=O)c1ccc(NC(=O)c2nsc3ccccc23)cc1	·	12µM*	·	·	15µM*	3
CCCc1c(-c2cccc(Cl)c2)ncn1Cc1cccc(-c2ccccc2)c1	-6	18µM*	·	·	21µM*	0
CCCn1c(=O)c2sccc2n2c(CCCC(=O)Nc3cccc(CC)c3)nnc12	·	?	·	·	23µM*	0
CC(=O)c1c(C)[nH]c(C(=O)CSc2ncnc3sc(-c4ccccc4)cc23)c1C	50	?	?	-24%	9.2µM*	-1
CCC(C)c1c(O)nc(SCC(=O)N2CCCCCC2)[nH]c1=O (configuration not stated)	-51*	-14%	-6%	-21%	8%	-6
Cc1c(NC(=O)COC(=O)/C=C/c2ccc(Cl)cc2)c(=O)n(-c2ccccc2)n1C	-22	-19%	2%	4%	-2%	-5
O=S(=O)(N/N=C/c1cccc(OC2CSC2)c1)c1ccccc1	4	?	-14%	20%	16µM*	-7
O=C(CSc1nnc(Cc2ccccc2)o1)c1ccc2c(c1)OCO2	0	-21%	·	·	-14%	-6
COc1cccc(/C=C/c2nc(C#N)c(N3CCC(C(N)=O)CC3)o2)c1	·	-30%	·	·	-25%	-2
Cc1nn(-c2ccccc2)c(C)c1/C=N/NC(=O)c1cc(-c2cccs2)[nH]n1	74	0.0082µM*	-28%	32%	0.82µM*	-4
Cc1cc(NC(=O)c2ccc(NC(=O)C3=CSCCO3)cc2)ccc1Br	·	·	·	·	·	4
COc1ccc(NC(=O)CSc2nc3ccccc3n2CC(=O)N2CCCC(C)C2)cc1 (configuration not stated)	·	21µM*	·	·	?	-5
Cc1ccc(C(=O)Cc2nc3ccccc3[nH]2)cc1	-101*	-29%	?	?	?	-6
c1nc(Sc2ccc3c(c2)OCCCO3)c2ccsc2n1	·	·	·	·	·	0
COc1ccc(-c2c(C)oc3cc(OC(=O)C(C)C)ccc3c2=O)cc1OC	·	·	·	·	·	-21
Cc1cc2c(cc1C)N[C@]1(C[C@H]3CCCC(=O)N4CC[C@@H](C1)[C@@H]34)C(=NCc1ccccc1)N2	·	11µM*	·	·	11µM*	·
COc1ccc(C(CNC(=O)c2nn(C)c(=O)c3ccccc23)N(C)C)cc1 (configuration not stated)	·	·	·	·	·	-1
Cc1ccc2c(=O)cc(C(=O)Nc3sc4c(c3C#N)CCCC4)oc2c1	·	·	·	·	·	3
COCCOc1cc(NC(=O)c2sccc2Oc2ccc([N+](=O)[O-])cc2F)c(Cl)cc1Cl	-14	18µM*	24%	23%	?	-3
Cc1ccc(-c2nnc(N3CCC(C)CC3)c3ccccc23)cc1	-14	8.2µM*	?	?	13µM*	0
CCCCC(=O)NC(Nc1ccccc1F)(C(F)(F)F)C(F)(F)F	·	·	·	·	·	4
COC(=O)N1CCCCC1c1cc(C(=O)NCc2ccccc2)no1 (configuration not stated)	22	0%	·	·	-7%	0
FC(F)(F)c1ccccc1-c1cncnc1NCCN1CCOCC1	·	1.5µM*	-2%	-23%	1µM*	·
Cc1cccc(OCC(=O)Nc2cc(-c3nc4ccccc4o3)ccc2C)c1	·	·	·	·	·	-7
SMILES	IL1B secr inh	DT40 TDP1 no CPT	VP16 counter	RORgamma inh	DT40 TDP1 CPT	LDHA block
Cc1cc(C)cc(N(CC(=O)Nc2ccccc2C(=O)NCC2CCCO2)S(C)(=O)=O)c1 (configuration not stated)	·	·	·	·	·	2
CCOc1nc2ccccc2nc1N1CCC(C(=O)NCc2ccc(C)cc2)CC1	·	·	·	·	·	3
O=C(NCC(c1cccs1)N1CCOCC1)c1cn(-c2ccccc2)nc1-c1ccccc1 (configuration not stated)	0	18µM*	·	·	?	4
Cc1nc(SCC(=O)OCc2ccccc2)c(C#N)c(-c2ccccc2)c1C(=O)Nc1ccccc1	24	?	-16%	-30%	?	2
COc1cccc(NC(=O)c2cc3cc(OC)ccc3n2C)c1	·	·	·	·	·	10
CNC(=O)NC(=O)C(C)OC(=O)c1ccc(COc2ccc3c(C)cc(=O)oc3c2)cc1 (configuration not stated)	·	·	·	·	·	0
CCc1cc2ccccc2nc1Cl	-7	15%	4%	-4%	0%	-5
Brc1ccc2[nH]cc(/C=N/n3cnnc3)c2c1	·	·	·	·	·	9
Nc1nccnc1C(=O)NCc1ccncc1	·	·	·	·	·	4
Cc1cccc(NC(=O)c2ccc(N3CCCCC3)c([N+](=O)[O-])c2)n1	-3	13µM*	?	?	?	2
Cc1ccc2oc(-c3cccc(NC(=O)c4cccc([N+](=O)[O-])c4C)c3)nc2c1	·	·	·	·	·	-1
